Data taken from PubChem BioAssay AID2284132 (EPA ToxCast).
Inconclusive results are not listed. Activity calls are given as the source filed them. Rule for the calls: active = hit-call score of the fitted dose curve at least 0.9, where 1 is the maximum; inconclusive = response in the unintended direction; inactive = score below 0.9.

These compounds were tested against human SGK1 AGC Kinase, SGK1 (gene 6446) (UniProt O00141) (assay: ERF_FR_ENZ_hSGK1: Eurofins (ERF) Enzymatic Radiometric [Km ATP] KinaseProfiler LeadHunter Assay for human SGK1 AGC Kinase).
Procedure: ERF_FR_ENZ_hSGK1 is a biochemical, single-readout assay that uses extracted gene-proteins in a cell-free assay. Measurements were taken 0.5 hour after chemical dosing in a 96-well plate. See SGK1 Human AGC Kinase Enzymatic LANCE Assay [Km ATP], Cerep.ERF_FR_ENZ_hSGK1 is an assay component calculated from the ERF_FR_ENZ_hSGK1 assay. It is designed to measure enzyme activity using a type of enzyme reporter as detected by fluorescence intensity with LANCE technology.Data from the assay component ERF_FR_ENZ_hSGK1 was analyzed at the assay endpoint, ERF_FR_ENZ_hSGK1, in the positive analysis fitting direction relative to DMSO as the negative control and baseline of activity. Using a type of enzyme reporter, loss-of-signal activity can be used to understand changes in enzymatic activity as they relate to gene SGK1. To generalize the intended target to other relatable targets, this assay endpoint is annotated to the kinase intended target family, where the subfamily is serine/threonine kinase.
SGK (h) is incubated with 8 mM MOPS pH 7.0, 0.2 mM EDTA, 30 uM […], 10 mM MgAcetate and [g- 33P]-ATP (specific activity and concentration as required). The reaction is initiated by the addition of the Mg/ATP mix. After incubation for 40 minutes at room temperature, the reaction is stopped by the addition of phosphoric acid to a concentration of 0.5%. […]

human SGK1 AGC Kinase, SGK1 (gene 6446), sequence (O00141 whole entry, looked up): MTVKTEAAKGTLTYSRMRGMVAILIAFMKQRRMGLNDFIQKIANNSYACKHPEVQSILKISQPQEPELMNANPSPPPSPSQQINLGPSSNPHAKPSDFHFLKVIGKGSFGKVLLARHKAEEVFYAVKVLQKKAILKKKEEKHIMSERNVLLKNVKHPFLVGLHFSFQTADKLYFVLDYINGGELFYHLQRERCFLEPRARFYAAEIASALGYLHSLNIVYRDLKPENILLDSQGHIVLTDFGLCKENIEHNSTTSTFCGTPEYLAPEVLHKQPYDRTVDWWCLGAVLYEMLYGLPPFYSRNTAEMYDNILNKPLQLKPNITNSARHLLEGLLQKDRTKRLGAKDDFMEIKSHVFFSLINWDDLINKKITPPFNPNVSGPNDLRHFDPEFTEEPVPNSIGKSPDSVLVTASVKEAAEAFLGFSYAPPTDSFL

| SMILES | outcome |
| --- | --- |
| O=C(/C=C/c1ccc(O)cc1)CC(=O)/C=C/c1ccc(O)cc1 | inactive |
